Shown are actives, neighbours in structure and some others; about 0.35% of the full set was active somewhere.
Luc counter – Counterscreen for Luciferase (Kinase-Glo TM) Inhibition; Luciferin 4-monooxygenase (Photuris pensylvanica), Q27757; Kinase-Glo luciferase, ATP luminescence, 8 min; Potency, µM (series often up to 38.3 µM), actives largely listed as inhibitors; 200,000 compounds, 0.28% hits; also: nearly all actives have a fitted effect of over 60% in size
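Luminescence was the read-out, taken after 8-minute incubation at ambient temperature. Luciferase turned over luciferin with 10 uM ATP in imidazole pH 7.2 buffer containing KCl, MgCl2, Tween 20 and BSA.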
TCR activator – Activators of T cell receptors: qHTS campaign; primary human leukocytes, anti-CD3, IL-2 HTRF, 48 h; Potency, µM (titrated, usually from 9.22 µM), hits mostly activators; 330,000 tested, under 10 active
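TCR engagement came from a-CD3 beads alone, with compounds added to primary human leukocytes for 48 hr. Secreted IL-2 bridged europium cryptate- and d2-labelled anti-IL-2 antibodies, giving FRET emission at 665nm after 320nm excitation.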
TRPV1 agonist – HTS Assay for Compounds that Act as Agonists of the Vanilloid Receptor 1. 320,000 compounds, 0.19% hits. activation, % at 8.33 µM. TRPV1-expressing cells, Fluo-8 calcium influx, agonist mode; in the data active = activation above about 80%; inconclusive = between about 30% and that limit
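TRPV1-expressing cells were cultured overnight at 35.5C and loaded with Fluo-8 calcium dye for 40 to 90 min at room temperature. After a 10 s baseline, compound was added and calcium influx was read kinetically for 3 min (ex 480/em 520 nm).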
MBNL1 CUG block – qHTS Assay for Inhibitors of MBNL1-poly(CUG) RNA binding; TR-FRET MBNL1-His/biotin-(CUG)12 binding, 665/545 ratio; Muscleblind-like protein 1 (Homo sapiens), Q9NR56; 280,000 compounds, 0.036% hits; Potency, µM (highest dose often 57.5 µM), actives largely listed as inhibitors; active = well fitted inhibition curve with a large enough effect in the signal ratio, with a control signal flat, not every such curve was filed as active; inconclusive = small, poorly fitted or top-dose-only effect, or effect the other way, or a change in a side signal; inactive = no such curve, though single readings can be large or run the other way; the % refers to the signal ratio
Target sequence (Q9NR56 whole entry, looked up): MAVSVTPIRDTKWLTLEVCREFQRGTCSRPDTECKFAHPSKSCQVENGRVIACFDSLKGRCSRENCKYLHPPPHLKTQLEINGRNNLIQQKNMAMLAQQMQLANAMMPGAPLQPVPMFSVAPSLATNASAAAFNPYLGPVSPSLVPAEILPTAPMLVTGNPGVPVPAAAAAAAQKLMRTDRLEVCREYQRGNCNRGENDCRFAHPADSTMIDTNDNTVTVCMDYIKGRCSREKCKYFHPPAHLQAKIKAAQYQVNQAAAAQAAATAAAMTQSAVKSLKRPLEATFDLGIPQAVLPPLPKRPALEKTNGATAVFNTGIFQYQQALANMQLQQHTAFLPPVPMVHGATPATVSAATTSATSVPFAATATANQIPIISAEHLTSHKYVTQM
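TR-FRET readout: Ex 340 nm, 665/545 nm emission ratio, normalized to buffer-only (basal) and MBNL1-(CUG)12 controls. Complex of MBNL1-His with Biotin-(CUG)12, compounds 92 nM–58 uM, incubated 60 min at room temperature.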
CBFb RUNX1 block – qHTS Assay for Compounds Blocking the Interaction Between CBF-beta and RUNX1 for the Treatment of Acute Myeloid Leukemia; Runt-related transcription factor 1 (Homo sapiens) + Core-binding factor subunit beta …; AlphaScreen CBFb-His/RUNX1-biotin binding, biochemical; Potency, µM (top dose mostly 59.8 µM), most hits filed as inhibitors; 230,000 tested, under 10 active
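Compounds were screened at multiple concentrations against a preformed CBF-beta(His)/RUNX1(biotin) complex (30 nM of each) for 15 min at room temperature, followed by 90 min with nickel and streptavidin beads and AlphaScreen reading.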
TRPV1 PAM – HTS Assay for Compounds that Act as Potentiators of the Vanilloid Receptor 1. TRPV1-expressing cells, Fluo-8 calcium influx, capsaicin EC20 potentiation. potentiation, % at 8.33 µM. 320,000 compounds, 0.02% hits. AID 540277, 2011; in the data active = potentiation above about 80%; inconclusive = between about 30% and that limit
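Fluo-8 calcium influx in TRPV1-expressing cells, kinetic read (ex 480/em 520 nm). Compound added and read 3 min for agonist activity, followed by capsaicin at EC20 final and 2 min further read for enhancement.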
Large screens that a line does not name were inactive. Unless noted, calls follow the shape of the dose curve; as a rule, active = well fitted curve in the direction sought with a large enough effect; inconclusive = small, poorly fitted or top-dose-only effect, or another doubt; inactive = no such curve, though single readings can be large; an effect the other way counts as inactive or inconclusive.

NC(=O)C/C=C\CC(N)=O	none (no result: TCR activator, TRPV1 agonist, MBNL1 CUG block, CBFb RUNX1 block, TRPV1 PAM)
CCCCNc1c(CN)cnc2cc(Cl)ccc12	none (no result: TCR activator, TRPV1 agonist, MBNL1 CUG block, CBFb RUNX1 block, TRPV1 PAM)
CCc1ccc(C2=NN(S(C)(=O)=O)C(c3cccs3)C2)cc1 (stereo not given)	Luc counter 13µM
O=C(O)C1CC(=O)N(CCC23CC4CC(CC(C4)C2)C3)C(=Nc2ccccc2)S1 (stereo not given)	none (no result: TCR activator, TRPV1 agonist, MBNL1 CUG block, CBFb RUNX1 block, TRPV1 PAM)
COc1ccc(/C=N/Nc2nncc3ccccc23)cc1	Luc counter 11µM
Cc1ccc(C2=NN(S(C)(=O)=O)C(c3cccs3)C2)cc1 (stereo not given)	none
Cc1nc2ccccc2cc1OCc1ccc(Cl)cc1	TRPV1 agonist 83
CC1C/C(=C/c2cccn2C)C(=O)/C(=C/c2cccn2C)C1 (stereo not given)	TRPV1 agonist 100, MBNL1 CUG block inconclusive, CBFb RUNX1 block inconclusive
CN(C)/C=C1\C=C2C(=O)c3ccccc3N2C1=O	TRPV1 agonist 93, MBNL1 CUG block inconclusive (no result: Luc counter)
COc1cc(/C=N/Nc2nn3cnnc3c3ccccc23)ccc1O	Luc counter 13µM (no result: TCR activator)
Cc1nc(C)c(C(=O)Nc2ccc(Oc3ccccc3)cc2)o1	TRPV1 agonist inconclusive (no result: TCR activator)
COc1ccc(CNC(=O)COC(=O)/C=C/c2cccc(Br)c2)cc1OC	TRPV1 agonist 87, TRPV1 PAM inconclusive
Cc1cc2nc3c(=O)[nH]c(=O)nc-3n(CC(O)C(O)C(O)CO)c2cc1C (stereo not given)	none (no result: TCR activator, TRPV1 agonist, MBNL1 CUG block, TRPV1 PAM)
Cc1ncoc1C(=O)Nc1ccc(Oc2ccccc2)cc1	TRPV1 agonist 84
Cc1cccc(/C(N)=N/OC(=O)c2ccc3c(c2)OCO3)c1	Luc counter 10µM
O=C(Nc1nccs1)c1cc2c(s1)CCCCC2	Luc counter 7.1µM
O=C(Nc1nncs1)c1cc2c(s1)CCC2	none
O=C(O)Cc1ccc2sc(-c3ccccc3)nc2c1	Luc counter inconclusive
c1c2c(cc3sc(N4CCCCC4)nc13)OCO2	Luc counter 13µM
CO[C@H]1COC(=O)C/C=C\[C@H](C)[C@@H](OC)COC(=O)[C@@H](C)COC(=O)C/C=C\[C@@H]1C	none (no result: Luc counter, TCR activator, TRPV1 agonist, MBNL1 CUG block, TRPV1 PAM)
CCCC=O	none (no result: Luc counter, TCR activator, TRPV1 agonist, MBNL1 CUG block, TRPV1 PAM)
CC1C/C(=C/c2ccncc2)C(=O)/C(=C/c2ccncc2)C1 (stereo not given)	none
N/C(=N\OC(=O)c1ccc(Cl)cc1Cl)c1ccccc1	Luc counter 11µM
COc1cc(/C=N/NC(=O)c2cc(-c3ccccc3)n[nH]2)cc(OC)c1OC	none (no result: TCR activator, TRPV1 agonist, MBNL1 CUG block, CBFb RUNX1 block, TRPV1 PAM)
COc1cccc(/C=N/Nc2nn3cnnc3c3ccccc23)c1	Luc counter 3.5µM, MBNL1 CUG block inconclusive
c1c2c(cc3sc(N4CCOCC4)nc13)OCO2	Luc counter 11µM
COC(=O)Cc1ccc2sc(-c3ccccc3)nc2c1	Luc counter 13µM
COc1cccc(/C=N/Nc2nc3ccccc3n3cnnc23)c1	none
c1ccc(N2CCN(c3nc4cc5c(cc4s3)OCO5)CC2)cc1	none
O=C(c1ccc(Nc2nccc(-c3cc4ccccc4s3)n2)cc1)N1CCC(N2CCCC2)CC1	none (no result: Luc counter, TCR activator, TRPV1 agonist, MBNL1 CUG block, TRPV1 PAM)
Cc1ccc(-n2nc3c(n2)/C(=N/O)CC/C3=N\O)cc1	Luc counter 13µM
CC(=O)OCCn1c2nc(=O)[nH]c(=O)c-2nc2cc(C)c(C)cc21	TRPV1 agonist 122, MBNL1 CUG block inconclusive (no result: Luc counter, TCR activator)
O=[N+]([O-])c1cnc2nc(-c3ccncc3)nn2c1O	Luc counter 11µM, MBNL1 CUG block inconclusive
COc1ccc(CNC(=O)COC(=O)c2cc(-c3cccs3)nc3ccccc23)cc1OC	TRPV1 agonist 88
NCCCC[C@H](NC(=O)[C@@H]1CCCN1C(=O)[C@H](CO)NC(=O)[C@H](CC(=O)O)NC(=O)CNC(=O)[C@H](CCCN=C(N)N)NC(=O)CN)C(=O)O	none (no result: Luc counter, TCR activator, TRPV1 agonist, MBNL1 CUG block, TRPV1 PAM)
